Measured values from PubChem BioAssay.
Active and inactive are the calls of the source. Unless noted, no rule for the calls is given here.

Columns and labels:
[1] = anti-His antibody binders, primary screen, artefact control for SMM control protein annotation, biochemical, small-molecule microarray, 635 nm fluorescence (AID 1128); conditions: anti-His Alexa647 antibody binding, higher = more signal;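 also: score merges feature fluorescence with signal-to-noise for each printed compound spot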
[2] = system: Human papillomavirus type 1a E7 protein (residues 1-88); test: HPV1a E7 small-molecule binders, primary screen, biochemical, small-molecule microarray, residues 1-88, 635 nm (AID 1129); conditions: small-molecule microarray binding, fluorescence 635 nm; higher = more signal
[3] = biological target: Focal adhesion kinase 1 (Homo sapiens) (UniProt Q05397); test: small-molecule microarray binders of FAK, primary screen, biochemical, 635/667 nm fluorescence, BSA, DTT (AID 1130); conditions: PTK2 binding, 635 nm fluorescence, higher = more signal;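 also: composite of spot emission at 667 nm and signal to noise over triplicate slides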
Sequence of Focal adhesion kinase 1 (Homo sapiens) (Q05397 whole entry, looked up): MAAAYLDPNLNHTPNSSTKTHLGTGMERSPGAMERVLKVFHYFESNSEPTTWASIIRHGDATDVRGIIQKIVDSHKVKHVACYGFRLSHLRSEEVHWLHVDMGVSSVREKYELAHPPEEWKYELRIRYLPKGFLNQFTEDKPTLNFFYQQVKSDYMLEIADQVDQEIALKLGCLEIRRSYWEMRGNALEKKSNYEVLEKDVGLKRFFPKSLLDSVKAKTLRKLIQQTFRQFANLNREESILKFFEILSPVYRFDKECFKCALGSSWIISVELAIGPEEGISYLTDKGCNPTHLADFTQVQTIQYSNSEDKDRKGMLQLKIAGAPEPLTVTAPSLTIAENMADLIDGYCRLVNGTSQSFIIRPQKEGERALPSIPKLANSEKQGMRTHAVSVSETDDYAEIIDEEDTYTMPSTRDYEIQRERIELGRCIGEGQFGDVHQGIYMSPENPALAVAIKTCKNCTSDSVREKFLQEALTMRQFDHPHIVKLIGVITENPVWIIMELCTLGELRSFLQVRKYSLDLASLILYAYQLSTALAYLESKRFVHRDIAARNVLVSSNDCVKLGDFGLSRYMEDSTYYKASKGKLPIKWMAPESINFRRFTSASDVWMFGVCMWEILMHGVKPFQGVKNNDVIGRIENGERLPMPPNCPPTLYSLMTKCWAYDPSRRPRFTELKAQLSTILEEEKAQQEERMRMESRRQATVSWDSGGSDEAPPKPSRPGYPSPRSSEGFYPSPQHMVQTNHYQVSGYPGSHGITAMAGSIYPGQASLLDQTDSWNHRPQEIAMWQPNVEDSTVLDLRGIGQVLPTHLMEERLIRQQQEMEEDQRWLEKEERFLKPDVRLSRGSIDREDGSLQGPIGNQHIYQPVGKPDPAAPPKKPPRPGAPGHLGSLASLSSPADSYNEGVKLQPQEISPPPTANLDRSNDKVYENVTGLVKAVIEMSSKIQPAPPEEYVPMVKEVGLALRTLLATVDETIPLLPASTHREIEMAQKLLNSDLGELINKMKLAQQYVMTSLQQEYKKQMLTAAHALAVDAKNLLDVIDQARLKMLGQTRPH

[4] = system: Fibrinogen (Alexa647-labelled); test: fibrinogen binders on compound microarrays, profiling panel, artefact control for SMM control-protein annotation, biochemical, small-molecule microarray, 635/667 nm fluorescence (AID 1131); conditions: fibrinogen-A647 binding fluorescence, higher = more signal;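 also: z-score merges 667 nm fluorescence with per-spot signal-to-noise over triplicate slides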
[5] = biological target: Follistatin (Homo sapiens) (UniProt P19883); test: follistatin binders on small-molecule microarrays, primary screen, biochemical, small-molecule microarray, 635/667 nm fluorescence (AID 1132); conditions: FST binding, 635 nm fluorescence, higher = more signal
Sequence of Follistatin (Homo sapiens) (P19883 whole entry, looked up): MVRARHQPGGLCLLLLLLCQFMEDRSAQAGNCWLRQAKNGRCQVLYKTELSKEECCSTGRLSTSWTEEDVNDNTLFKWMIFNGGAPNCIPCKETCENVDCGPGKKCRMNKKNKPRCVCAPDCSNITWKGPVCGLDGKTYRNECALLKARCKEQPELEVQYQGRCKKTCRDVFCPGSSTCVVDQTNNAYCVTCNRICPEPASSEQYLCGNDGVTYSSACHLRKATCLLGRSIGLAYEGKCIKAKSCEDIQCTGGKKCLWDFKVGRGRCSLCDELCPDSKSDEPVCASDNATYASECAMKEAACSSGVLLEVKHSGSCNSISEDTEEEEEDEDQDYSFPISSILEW

[6] = biological target: Fibroblast growth factor 2 (Homo sapiens) (UniProt P09038); test: FGF2 binders on small-molecule microarrays, primary screen, biochemical, small-molecule microarray, 635/667 nm fluorescence (AID 1133); conditions: small-molecule microarray binding, FGF2, fluorescence 635/667; higher = more signal
Sequence of Fibroblast growth factor 2 (Homo sapiens) (P09038 whole entry, looked up): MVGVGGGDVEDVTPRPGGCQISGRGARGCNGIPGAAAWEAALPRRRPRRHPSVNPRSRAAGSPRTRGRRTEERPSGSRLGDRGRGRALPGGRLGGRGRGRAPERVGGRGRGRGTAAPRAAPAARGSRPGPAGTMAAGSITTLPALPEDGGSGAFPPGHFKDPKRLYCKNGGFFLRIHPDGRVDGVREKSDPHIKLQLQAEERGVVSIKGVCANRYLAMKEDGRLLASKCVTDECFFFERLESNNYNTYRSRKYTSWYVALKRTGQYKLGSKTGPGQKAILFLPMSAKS

[7] = mitochondrial membrane potential change in A549 cells, profiling panel, cell-based, JC-1 fluorescence, basal, 24 h, 100 nL (AID 1138); conditions: higher = more signal;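 also: A549 lung adenocarcinoma cells under basal conditions with no added stimulus; test concentration not given here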
Lefty1 = Lefty1 binders on small-molecule microarrays, primary screen, biochemical, small-molecule microarray, 635/667 nm fluorescence (AID 1139); conditions: small-molecule microarray binding, fluorescence 635/667; higher = more signal
[8] = system: wheat germ agglutinin (Triticum aestivum), Alexa647-labelled; test: wheat germ agglutinin binders on compound microarrays, profiling panel, artefact control for SMM control-protein annotation, biochemical, small-molecule microarray, 635/667 nm fluorescence (AID 1140); conditions: WGA-A647 binding, 635 nm fluorescence, higher = more signal;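 also: score merges 667 nm feature emission with signal to noise over triplicate slides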
[9] = biological target: Luciferin 4-monooxygenase (Photinus pyralis) (UniProt P08659); test: firefly luciferase enzyme inhibitors, primary screen, biochemical, luminescence, purified enzyme, 2006 set (AID 1141); conditions: SteadyGlo luminescence, 30 min, higher = more signal, called active from +8 up or from −8 down;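 also: cell-free assay with purified firefly luciferase at 100 ng per well in PBS; test concentration not given here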
Sequence of Luciferin 4-monooxygenase (Photinus pyralis) (P08659 whole entry, looked up): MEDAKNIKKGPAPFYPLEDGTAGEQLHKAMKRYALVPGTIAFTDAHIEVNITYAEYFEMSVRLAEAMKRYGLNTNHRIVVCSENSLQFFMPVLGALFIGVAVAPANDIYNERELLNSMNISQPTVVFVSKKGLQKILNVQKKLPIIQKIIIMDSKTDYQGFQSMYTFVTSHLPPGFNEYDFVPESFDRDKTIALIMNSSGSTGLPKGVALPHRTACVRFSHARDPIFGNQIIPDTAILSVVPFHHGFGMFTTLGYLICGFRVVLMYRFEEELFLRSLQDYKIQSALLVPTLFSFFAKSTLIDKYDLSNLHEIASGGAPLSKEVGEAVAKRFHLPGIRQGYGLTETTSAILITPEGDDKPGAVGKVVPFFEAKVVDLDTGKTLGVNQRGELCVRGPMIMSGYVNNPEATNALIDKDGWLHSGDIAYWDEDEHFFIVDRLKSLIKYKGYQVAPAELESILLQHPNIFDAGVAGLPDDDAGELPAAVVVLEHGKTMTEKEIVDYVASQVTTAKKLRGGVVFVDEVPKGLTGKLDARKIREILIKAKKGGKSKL

[10] = system: Wnt5a (protein binding on small-molecule microarray); test: Wnt5a binders on small-molecule microarray, primary screen, biophysical, 635/667 nm fluorescence (AID 1142); conditions: 635 nm fluorescence, higher = more signal;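 also: fluorescence read at 667 nm with signal to noise per printed feature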
[11] = cell viability in Huh7 cells, primary screen, cytotoxicity control for HCV replication inhibitor project, CellTiter-Glo luminescence, basal, 48 h (AID 1143); conditions: Huh7 HCV replicon, higher = more signal, called active from +8 up or from −8 down;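 also: Huh7 hepatoma cells carrying a hepatitis C replication reporter with no stimulus; test concentration not given here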
[12] = P. aeruginosa biofilm formation inhibitors, primary screen, PAO1 strain, BacTiter-Glo luminescence, LB-PBS (AID 1144); conditions: 12 h, higher = more signal
[13] = CREB reporter modulators without forskolin, primary screen, cell-based, PC12, CRE-LacZ reporter, unstimulated (AID 1145); conditions: no forskolin, luminescence, 4.5 h, higher = more signal, called active from +8 up or from −8 down
[14] = CREB reporter modulators under forskolin, primary screen, cell-based, PC12, CRE-LacZ reporter, forskolin-stimulated (AID 1146); conditions: luminescence, 4.5 h, higher = more signal, called active from +8 up or from −8 down;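 also: PC12 cells with 6xCRE LacZ reporter stimulated by forskolin 10 µM; beta-galactosidase reporter signal reflecting CREB driven transcription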
[15] = biological target: Streptavidin (Streptomyces avidinii) (UniProt P22629); test: streptavidin binders on small-molecule microarray, primary screen, artefact control for SMM compound annotation, biophysical, 635/667 nm fluorescence (AID 1147); conditions: streptavidin binding, higher = more signal;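 also: signal reflects streptavidin binding to arrayed compounds as a control protein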
Sequence of Streptavidin (Streptomyces avidinii) (P22629 whole entry, looked up): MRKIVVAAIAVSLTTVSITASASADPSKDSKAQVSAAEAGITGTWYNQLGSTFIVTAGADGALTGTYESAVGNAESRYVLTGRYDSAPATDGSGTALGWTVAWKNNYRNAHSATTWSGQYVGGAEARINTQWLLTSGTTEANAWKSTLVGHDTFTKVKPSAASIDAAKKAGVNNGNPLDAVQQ

[16] = small-molecule binders of probe aInhba, primary screen, biochemical, small-molecule microarray, 635/667 nm fluorescence (AID 1148); conditions: higher = more signal;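 also: score merges 667nm spot fluorescence with signal-to-noise for antibody binding to printed compounds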
Torsin-1A (Homo sapiens) [17] = biological target: Torsin-1A (Homo sapiens) (UniProt O14656); test: torsin A binders from cell lysate, primary screen, small-molecule microarray, wild-type, 635/667 nm (AID 1149); conditions: COS7 hTOR1A-WT lysate, 635 nm fluorescence, higher = more signal
Sequence of Torsin-1A (Homo sapiens) (O14656 whole entry, looked up): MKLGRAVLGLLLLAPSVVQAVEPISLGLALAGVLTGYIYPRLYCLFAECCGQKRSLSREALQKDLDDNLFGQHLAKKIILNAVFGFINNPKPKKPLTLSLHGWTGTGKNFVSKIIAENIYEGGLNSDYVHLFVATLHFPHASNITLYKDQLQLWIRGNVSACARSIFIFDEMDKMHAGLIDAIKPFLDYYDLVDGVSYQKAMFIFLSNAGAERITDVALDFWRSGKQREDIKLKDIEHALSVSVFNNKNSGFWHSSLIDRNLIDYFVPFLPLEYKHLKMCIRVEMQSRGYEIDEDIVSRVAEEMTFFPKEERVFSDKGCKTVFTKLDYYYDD

Torsin-1A (Homo sapiens) [18] = biological target: Torsin-1A (Homo sapiens) (UniProt O14656); test: small-molecule binders of mutant TOR1A in lysate, primary screen, cell lysate, small-molecule microarray, COS7 lysate, 635/667 nm fluorescence (AID 1150); conditions: COS7 hTOR1A mutant lysate, 635 nm fluorescence, higher = more signal;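 also: score pools 667 nm emission and signal to noise measuring lysate protein binding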
[19] = system: Sonic hedgehog protein (Shh); test: small-molecule binders of Shh protein, primary screen, biochemical, small-molecule microarray, 635/667 nm fluorescence (AID 1151); conditions: small-molecule microarray binding, 635 nm fluorescence; higher = more signal;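 also: Shh protein binding to compounds spotted on small-molecule microarray slides; score combines spot fluorescence intensity with signal-to-noise across triplicate slides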

Row | SMILES | composite z-score [1] | composite z-score [2] | composite z-score [3] | composite z-score [4] | composite z-score [5] | composite z-score [6] | z-score [7] | composite z-score (Lefty1) | composite z-score [8] | z-score [9] | composite z-score [10] | z-score [11] | z-score [12] | z-score [13] | z-score [14] | composite z-score [15] | composite z-score [16] | composite z-score (Torsin-1A (Homo sapiens) [17]) | composite z-score (Torsin-1A (Homo sapiens) [18]) | composite z-score [19]
1 | C#CCOC(=O)N[C@H](C=CCCCC)c1ccccc1 | 1.33 | 0.95 | 0.4 | 0.762 | -0.101 | -0.204 | 0.59 | -1.09 | 0.817 | 0.597 (inactive) | -0.0582 | -0.342 (inactive) | -0.604 (inactive) | 0.197 (inactive) | 0.488 (inactive) | 0.335 | 0.0714 | 0.28 | 0.0584 | -0.13
2 | C=CCOC(=O)[C@@H]1[C@H]2C(=O)O[C@H](c3ccccc3)[C@H](c3ccccc3)N2[C@H](c2ccc(OCCOC(=O)[C@H]3C[C@H]4C(=O)N[C@@H](Cc5ccccc5)C(=O)N4[C@H]3c3cccc(OCCO)c3)cc2)[C@@]12C(=O)Nc1ccc(I)cc12 | 1.51 | 1.2 | 0.819 | 0.464 | 1.42 | 1.72 | -1.37 | 1.33 | 0.548 | -3.65 (inactive) | 0.776 | -0.467 (inactive) | -0.787 (inactive) | 6.98 (inactive) | 11.6 (active) | 0.502 | 0.294 | 0.787 | 0.959 | 2.02
3 | C[N+](C)(C)CCCCNC(=O)[C@H]1C[C@H]2C(=O)NCC(=O)N2[C@H]1c1ccc(O)cc1 | 3.01 | 0.241 | -0.169 | -0.0907 | 1.41 | 1.91 | 0.244 | 1.49 | -0.287 | -0.367 (inactive) | 0.442 | 0.215 (inactive) | -0.895 (inactive) | -0.398 (inactive) | -0.501 (inactive) | 0.158 | 0.106 | 0.979 | 0.672 | 2.14
4 | COCCCNC(=O)[C@@H]1c2ccccc2C(=O)N(Cc2cc(F)cc(C(F)(F)F)c2)[C@H]1c1ccc(CO)cc1 | -0.669 | -1.06 | -0.751 | -1.81 | -0.252 | -0.94 | 0.261 | -0.584 | 0.373 | -0.646 (inactive) | -0.575 | -0.016 (inactive) | -0.043 (inactive) | 0.944 (inactive) | -0.224 (inactive) | -0.716 | -0.264 | -2.22 | -0.0932 | -0.508
5 | C=CCC(OC(C)=O)[C@@H]1[C@@H](N(Cc2ccc(-c3ccccc3)cc2)C(=O)c2cccc3ccccc23)c2cc(OCCCO)ccc2N1C(=O)c1ccc2ccccc2n1 (stereo not given in full) | 0.952 | 0.138 | 0.16 | -0.0282 | 0.374 | 0.268 | 1.14 | 0.565 | 0.139 | -0.658 (inactive) | 0.0553 | -1.48 (inactive) | 0.321 (inactive) | 1.76 (inactive) | -0.505 (inactive) | 0.306 | 0.237 | 0.258 | 0.0374 | 0.0754
